Shown are actives, neighbours in structure and some others; about 1.3% of the full set was active somewhere.
TRPV1 PAM: HTS Assay for Compounds that Act as Potentiators of the Vanilloid Receptor 1; AID 540277, 2011; Transient receptor potential cation channel subfamily V member 1 (Homo sapiens), Q8NER1; TRPV1-expressing cells, Fluo-8 calcium influx, capsaicin EC20 potentiation; potentiation, % at 8.33 µM; 0.02% of 320,000 active; in the data active means potentiation above about 80%; inconclusive means between about 30% and that limit; further: 0% is about no effect
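TRPV1-expressing cells were cultured overnight at 35.5C and loaded with Fluo-8 calcium dye for 40 to 90 min at room temperature. After a 10 s baseline, compound was added and calcium influx was read kinetically for 3 min (ex 480/em 520 nm).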
TRPML1 blocker: qHTS for Inhibitors of the Human Mucolipin Transient Receptor Potential 1 (TRPML1); TRPML1-inducible cells, Ca2+ dye fluorescence, FDSS; active compounds read low; inhibition of EC80 agonist-evoked calcium signal; activity change, negative = inhibition, % (concentration not given with the values); 0.02% of 390,000 active; AID 624415, 2012; in the data active means activity change below about -50%; inconclusive means between about -30% and that limit;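 further: stimulus is agonist 54-4 at its EC80 concentration; on the % scale 0 is the no-effect control and ±100 the full control effect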
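TRPML1-DL cells, Tet-induced overnight (~16 h, 37 °C) at 1,500 cells/well, were loaded with Ca8 no-wash dye plus quencher for 45-90 min at room temperature. Compounds were pinned during FDSS kinetic reading; agonist 54-4 at EC80 (4 uM final) then added.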
TRPV1 agonist: HTS Assay for Compounds that Act as Agonists of the Vanilloid Receptor 1 | TRPV1-expressing cells, Fluo-8 calcium influx, agonist mode | activation, % at 8.33 µM | 0.19% of 320,000 active | AID 540275, 2011; in the data active means activation above about 80%; inconclusive means between about 30% and that limit; further: 0% is about no effect
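TRPV1-expressing cells were cultured overnight at 35.5C and loaded with Fluo-8 calcium dye for 40 to 90 min at room temperature. After a 10 s baseline, compound was added and calcium influx was read kinetically for 3 min (ex 480/em 520 nm).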
TRPML1 ag: qHTS for Agonists of the Human Mucolipin Transient Receptor Potential 1 (TRPML1) | TRPML1-expressing cells, Ca2+ dye fluorescence, FDSS | activation, % (concentration not given with the values) | 0.12% of 410,000 active | AID 624414, 2012; in the data active means activation above about 50%; inconclusive means mostly about 30% to 49%; further: 0% is about no effect
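Tetracycline-induced TRPML1-DL cells are seeded and incubated overnight before loading with a no-wash Ca2+ dye and quencher. Agonist activity is taken from the 110 s fluorescence read following compound pin-transfer on an FDSS, before EC80 54-4 challenge.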
hERG WT inh: qHTS for Inhibitors of KCHN2 3.1: Wildtype qHTS; Voltage-gated inwardly rectifying potassium channel KCNH2 (Homo sapiens), Q12809; AID 720551, 2013; U2OS, BacMam KCNH2, thallium flux FluxOr; active compounds read low; 0.37% of 340,000 active; activity change, % at 1.84 µM;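 active means maximum activity change below -70%; inconclusive means maximum activity change between -70% and -50%; inactive means maximum activity change above -50%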; further: on the % scale 0 is the no-effect control and ±100 the full control effect
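U2OS cells were transduced with wild-type KCNH2 virus (2.03 x 10^8 / mL) for 4 h at room temperature, then cultured overnight at 37 C. Thallium flux was read with FluxOr dye. Rate constants were normalized to DMSO controls.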
KCNH2 3.1 block: qHTS for Inhibitors of KCHN2 3.1: Mutant qHTS. Potassium voltage-gated channel subfamily H member 2, brain isoform KCNH2 3.1 (human). U2OS KCNH2 3.1, thallium flux FluxOr; active compounds read low. activity change, % (tested at about 1.8 µM). 0.95% of 340,000 active. AID 720553, 2013;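 active means maximum activity change below -70%; inconclusive means maximum activity change from -70% to -50%; inactive means maximum activity change above -50%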;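 further: thallium influx rate constant from kinetic fluorescence after stimulation buffer; on the % scale 0 is the no-effect control and ±100 the full control effect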
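Measured as rate of thallium-driven FluxOr signal in transduced U2OS cells carrying the 3.1 channel, read kinetically for 2 min upon stimulation; values are rate constants scaled to DMSO control wells.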
* marks the source's active call; other numbers are inactive results.

For COc1ccc(Nc2cc(C)c3cc([N+](=O)[O-])ccc3n2)cc1 the results were TRPV1 PAM 11, TRPML1 blocker -10, TRPV1 agonist 5, TRPML1 ag 4, hERG WT inh -7 and KCNH2 3.1 block -99*.
O=C(CSc1nc2ccccc2c(=O)n1-c1ccccc1F)Nc1ccc2c(c1)CCC2 was read as TRPV1 PAM 18, TRPML1 blocker 17, TRPV1 agonist -1, TRPML1 ag 1, hERG WT inh 10 and KCNH2 3.1 block -16.
For O=C(c1ccc2c(c1)OCO2)N1CCCN(C(=O)c2ccc3c(c2)OCO3)CC1 the results were TRPV1 PAM 5, TRPML1 blocker -10, TRPV1 agonist 1, TRPML1 ag 0, hERG WT inh 4 and KCNH2 3.1 block 4.
For Cc1cc(C)n(-c2nc(NC(C)C)nc(NC(C)(C)C)n2)n1 the results were TRPML1 ag 1.
Screening COc1cc(OC)c(OC)cc1CN1CCN(c2ccccc2OC)CC1 returned TRPV1 PAM -10, TRPML1 blocker 2, TRPV1 agonist -2, TRPML1 ag 0, hERG WT inh -3 and KCNH2 3.1 block -26.
CCN1CCc2c(sc(NC(=O)c3ccc(S(=O)(=O)N(CC)c4ccccc4)cc3)c2C(N)=O)C1 was read as TRPV1 PAM 1, TRPML1 blocker -8, TRPV1 agonist 28, TRPML1 ag 61*, hERG WT inh -5 and KCNH2 3.1 block -38.
Screening CS(=O)(=O)c1ccc2nc(NC(=O)c3ccc(Cn4cc(Br)cn4)o3)sc2c1 returned TRPV1 PAM -1, TRPML1 blocker 11, TRPV1 agonist 22, TRPML1 ag 0, hERG WT inh -6 and KCNH2 3.1 block -95*.
Screening Cc1ccc(NC(=S)N/N=C2\CC3CC=CC23)c(C)c1 (configuration not stated) returned TRPV1 PAM -5, TRPML1 blocker -24, TRPV1 agonist 0, TRPML1 ag 0, hERG WT inh -3 and KCNH2 3.1 block 3.
Screening CC1=CC(C)(C)N(C(=O)CN2C(=O)c3ccccc3C2=O)c2ccc(C)cc21 returned TRPV1 PAM -9, TRPML1 blocker -5, TRPV1 agonist -1, TRPML1 ag 61*, hERG WT inh -10 and KCNH2 3.1 block 3.
COc1ccc(NC(=O)c2ccc(Br)c(S(=O)(=O)N3CCOCC3)c2)cc1 was read as TRPV1 PAM -27, TRPML1 blocker -6, TRPV1 agonist 98*, TRPML1 ag -1, hERG WT inh 2 and KCNH2 3.1 block -5.
`Cc1ccc2cc(CN(Cc3ccco3)C(=S)NCC3CCCO3)c(=O)[nH]c2c1C` (configuration not stated) gave TRPV1 PAM -11, TRPML1 blocker 1, TRPV1 agonist 20, TRPML1 ag 1, hERG WT inh -1 and KCNH2 3.1 block -82*.
`CC(=O)CCc1ccc(OCCCCN2CCC(Cc3ccccc3)CC2)cc1` gave TRPV1 PAM 13, TRPML1 blocker inconclusive, TRPV1 agonist 6, TRPML1 ag 0, hERG WT inh 27 and KCNH2 3.1 block -94*.
For CN(C)CCn1cnc2c1c(=O)[nH]c(=O)n2Cc1ccccc1 the results were TRPV1 PAM 6, TRPML1 blocker 7, TRPV1 agonist -5, TRPML1 ag -1, hERG WT inh -252* and KCNH2 3.1 block 4.
`O=C(CCc1ccccc1)NNC(=O)COc1ccccc1` gave TRPV1 PAM -34, TRPML1 blocker 49, TRPV1 agonist inconclusive, TRPML1 ag 0, hERG WT inh 7 and KCNH2 3.1 block -100*.
COc1cc(CN2CCN(C(O)(c3ccccc3)c3ccccc3)CC2)cc(OC)c1OC was read as TRPV1 PAM -5, TRPML1 blocker -9, TRPV1 agonist -1, TRPML1 ag 1, hERG WT inh 32 and KCNH2 3.1 block -75*.
Cc1ccc2oc(C(=O)Nc3c(C(=O)Nc4ccccc4)oc4ccccc34)cc(=O)c2c1 was read as TRPML1 blocker 7 and TRPML1 ag -1.
`CCOc1c(Cl)cc(CNc2ccc3[nH]c(=O)[nH]c3c2)cc1OC` gave TRPML1 blocker -2 and TRPML1 ag 0.
CCC(C)c1ccc(NC(=O)COC(=O)CCNC(=O)c2ccco2)cc1 (configuration not stated) was read as TRPV1 PAM -7, TRPML1 blocker 2, TRPV1 agonist 4, TRPML1 ag 0, hERG WT inh -11 and KCNH2 3.1 block -35.
For CC(C)(C)n1ncc2c(=O)n(Cc3ccc(Cl)c(OC(F)(F)F)c3)cnc21 the results were TRPML1 blocker 10 and TRPML1 ag 5.
For COc1cc2nc(CCc3nc4cc(OC)c(OC)cc4[nH]3)[nH]c2cc1OC the results were TRPML1 ag 0.
`CC(=O)c1cc(-c2ccc(F)cc2)n(CC(=O)NC2CCCCCC2)c1C` gave TRPML1 blocker 1 and TRPML1 ag 1.
`COc1ccc(-c2nc3c(c(=O)[nH]c(=O)n3Cc3ccccc3)n2CCO)cc1` gave TRPV1 PAM 1, TRPML1 blocker 16, TRPV1 agonist -1, TRPML1 ag -1, hERG WT inh -4 and KCNH2 3.1 block -3.
`O=C(c1ccc(Br)s1)N1CCN(Cc2ccc3c(c2)OCO3)CC1` gave TRPV1 PAM 2, TRPML1 blocker -51*, TRPV1 agonist inconclusive, TRPML1 ag -1, hERG WT inh -8 and KCNH2 3.1 block 0.
For c1cc(C2CCCCC2)ccc1Oc1nc(N2CCOCC2)nc(N2CCOCC2)n1 the results were TRPV1 PAM -1, TRPML1 blocker -12, TRPV1 agonist -2, TRPML1 ag 0, hERG WT inh 3 and KCNH2 3.1 block -71*.
`Cc1ccc(NS(=O)(=O)c2cc(C(=O)N3CCc4ccccc4C3)ccc2Cl)cc1` gave TRPV1 PAM 25, TRPML1 blocker 0, TRPV1 agonist 1, TRPML1 ag 1, hERG WT inh -261* and KCNH2 3.1 block 0.
Screening OCC1(CCOc2ccccc2)CCN(Cc2ccc3c(c2)OCCO3)CC1 returned TRPV1 PAM -15, TRPML1 blocker 4, TRPV1 agonist 6, TRPML1 ag -1, hERG WT inh 5 and KCNH2 3.1 block -48.
O=C1/C(=C\c2ccccc2)CN(C(=O)CCN2CCCCC2)C/C1=C/c1ccccc1 was read as TRPML1 blocker 4, TRPML1 ag 1, hERG WT inh -17 and KCNH2 3.1 block -75*.

Bioassay records deposited in PubChem by National Center for Advancing Translational Sciences (NCATS).
